Assay outcomes as filed in PubChem.
Sampled rows, rich in hits. Any-hit rate of the full collection: about 2.7%.
TMEM16A inh – TMEM16A chloride channel inhibitors, primary screen, cell-based, HTS; HEK293 TMEM16A/YFP iodide influx fluorescence, ionomycin; normalized B-score (activity score, 25-100; higher = stronger inhibition) at 10 µM; hit rate 1.2% among 310,000; Anoctamin-1 (Mus musculus), Q8BHY3;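 active means ratio plate-corrected score three or more library SD toward inhibition, starting fluorescence score within five deviations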;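 further: score derived from kinetic fluorescence span divided by baseline fluorescence per well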
IDE act – human IDE activators in live cells, primary screen, fluorescence polarization, HEK cells, FAbeta-B substrate. activation, % at 5.96 µM. hit rate 0.073% among 340,000. Insulin-degrading enzyme (Homo sapiens), P14735. FAbeta-B cleavage; 0% vehicle, 100% cell-free pure enzyme wells;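 active means activation above the mean of all tested compounds plus 3 SD, set per screening campaign, cut at about 17% in these data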
CHT inh – inhibitors of human choline transporter CHT; B-score at 10 µM; hit rate 0.86% among 310,000; AID 488975, 2010; CHT-expressing cells, membrane potential dye, choline response; active compounds read low;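 active means B-score over 3 SD under the library average, and starting fluorescence ratio not unusually high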;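 further: choline stimulus applied at its EC90 after an EC20 pre-addition; B-score computed on integrated fluorescence ratio after choline addition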
Target sequence (Q9GZV3 whole entry, looked up): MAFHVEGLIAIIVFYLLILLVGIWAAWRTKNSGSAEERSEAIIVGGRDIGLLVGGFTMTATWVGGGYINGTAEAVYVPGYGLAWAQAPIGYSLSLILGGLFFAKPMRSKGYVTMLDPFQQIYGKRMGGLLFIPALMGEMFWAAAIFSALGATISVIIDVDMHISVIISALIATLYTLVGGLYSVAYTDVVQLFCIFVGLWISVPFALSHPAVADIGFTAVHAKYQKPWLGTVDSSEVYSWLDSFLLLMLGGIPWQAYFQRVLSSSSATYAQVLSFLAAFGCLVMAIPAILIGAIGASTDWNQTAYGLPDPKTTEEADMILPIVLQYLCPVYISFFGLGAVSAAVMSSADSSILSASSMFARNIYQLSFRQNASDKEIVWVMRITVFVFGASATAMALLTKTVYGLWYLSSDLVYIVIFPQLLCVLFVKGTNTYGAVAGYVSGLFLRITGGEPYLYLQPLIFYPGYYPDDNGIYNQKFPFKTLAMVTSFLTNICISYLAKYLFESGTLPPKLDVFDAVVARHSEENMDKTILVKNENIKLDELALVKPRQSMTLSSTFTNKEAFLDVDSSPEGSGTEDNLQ
ANO1 activ – TMEM16A chloride channel activators or potentiators, primary screen, cell-based, HTS | HEK293 TMEM16A/YFP-H148Q/I152L, iodide quench fluorescence; active compounds read low | B-score at 10 µM | hit rate 0.3% among 340,000 | AID 623877, 2012;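 active means fluorescence-ratio B-score plate-corrected deviation score at least 3 library SD below zero, with starting fluorescence score within 5 deviations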;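 further: channel opened by trigger with iodide after compound preincubation; score built on the fluorescence ratio of max minus min over baseline; more negative score means more quench and so TMEM16A activation or potentiation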
CHT PAM – CHT positive allosteric modulators, primary screen, cell-based, membrane potential dye, choline EC20; AID 488977, 2010; B-score at 10 µM; hit rate 0.49% among 310,000; CHT-expressing cells; active compounds read high; LV-AA mutant CHT in HEK293 cells; High affinity choline transporter 1 (Homo sapiens), Q9GZV3;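 active means initial fluorescence not abnormally high and integrated response B-score, plate-corrected, over 3 SD above library mean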
IDE cell inh – human IDE inhibitors in live cells, primary screen, fluorescence polarization, HEK cells, FAbetaB substrate; Insulin-degrading enzyme (Homo sapiens), P14735; FAbetaB cleavage; inhibition, % at 5.59 µM; hit rate 0.41% among 320,000;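 active means percent inhibition above the average of all tested compounds plus 3 SD, set per screening campaign, cut at about 16% in these data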;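 further: IDE supplied by intact live HEK cells; FP after avidin binding of uncleaved biotin substrate so inhibition keeps polarization high; 0% = DMSO wells and 100% = 60 µM reference IDE inhibitor Ii1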
* = called active by the depositor.

For CCCCN(CC)CCCNC(=O)c1cn(CC)c2ccc(S(=O)(=O)N3CCc4ccccc4C3)cc2c1=O the results were TMEM16A inh inactive, IDE act 2, CHT inh -13*, ANO1 activ inactive, CHT PAM inactive and IDE cell inh 2.
`O=C(NNC(=O)c1ccco1)c1ccc(NS(=O)(=O)c2cccs2)cc1` gave TMEM16A inh inactive, IDE act 2, CHT inh inactive, ANO1 activ inactive, CHT PAM inactive and IDE cell inh 1.
Screening Cc1noc(C)c1CSCC(=O)N(C)CC(=O)Nc1ccccc1Br returned TMEM16A inh inactive, IDE act -1, CHT inh inactive, ANO1 activ inactive, CHT PAM inactive and IDE cell inh -1.
For COc1ccc(C(=O)N(C)Cc2ccccn2)cc1OC1CCN(C(C)C)CC1 the results were TMEM16A inh inactive, IDE act 3, CHT inh inactive, ANO1 activ inactive, CHT PAM inactive and IDE cell inh -4.
Screening Cc1nnc(NC(=O)c2sc3nc(-c4cccs4)cc(C(F)(F)F)c3c2N)s1 returned TMEM16A inh inactive, IDE act -27, CHT inh inactive, ANO1 activ inactive, CHT PAM inactive and IDE cell inh 19*.
Screening O=C(Cn1nc(Cc2cccnc2)c2ccccc2c1=O)N1CCN(c2ccccn2)CC1 returned TMEM16A inh inactive, IDE act 6, CHT inh inactive, ANO1 activ inactive, CHT PAM inactive and IDE cell inh 4.
CCN(CC)CCNC(=O)CS(=O)Cc1nc(-c2ccccc2Cl)oc1C (configuration not stated) was read as TMEM16A inh inactive, IDE act 18*, CHT inh inactive, ANO1 activ inactive, CHT PAM inactive and IDE cell inh 1.
Screening CCc1nc2ccccc2c(=O)n1/N=C/c1ccc(OC)cc1 returned TMEM16A inh inactive, IDE act 3, CHT inh inactive, ANO1 activ inactive, CHT PAM inactive and IDE cell inh 1.
`CCCCNS(=O)(=O)c1ccc2nc(SCC(=O)Nc3sccc3C#N)[nH]c2c1` gave TMEM16A inh 100*, IDE act 2, CHT inh inactive, ANO1 activ inactive, CHT PAM inactive and IDE cell inh 4.
`CCOC(=O)c1c(CN2CCN(CCO)CC2)n(C)c2cc(Br)c(OC)cc12` gave TMEM16A inh inactive, IDE act 2, CHT inh inactive, ANO1 activ inactive, CHT PAM 7.7* and IDE cell inh 5.
Screening O=S(=O)(c1ccc(S(=O)(=O)N2CCN(C3CCCCC3)CC2)cc1)N1CCCCCC1 returned IDE act 2 and ANO1 activ inactive.
Screening CC(C)Oc1ccc(S(=O)(=O)N2CCCCC2)cc1NC(=O)C1CSC2(C)CCC(=O)N12 (configuration not stated) returned TMEM16A inh inactive, IDE act 1, CHT inh inactive, ANO1 activ inactive, CHT PAM inactive and IDE cell inh 0.
CCCCN1C(=O)C(O)(CC(=O)c2c(C)n[nH]c2C)c2cc(Br)ccc21 (configuration not stated) was read as TMEM16A inh inactive, IDE act -2, CHT inh inactive, ANO1 activ inactive, CHT PAM inactive and IDE cell inh 0.
`CCCCNc1c(-c2ccc(SC(C)CC)cc2)nc2cnccn12` (configuration not stated) gave IDE act 20*, ANO1 activ inactive and IDE cell inh -3.
For COc1cccc(/C=C/C(=O)N(C)CC(=O)Nc2ccc(Cl)c(C(F)(F)F)c2)c1 the results were TMEM16A inh inactive, IDE act -2, CHT inh inactive, ANO1 activ inactive, CHT PAM inactive and IDE cell inh 4.
`COc1cc(/C=N/NC(=O)c2ccccc2NS(=O)(=O)c2cccs2)ccc1O` gave IDE act 0 and ANO1 activ inactive.
Screening O=S(=O)(N1CCCCC1)N1CCN(c2cc(Cl)ccc2Cl)CC1 returned TMEM16A inh inactive, IDE act 3, CHT inh inactive, ANO1 activ -8*, CHT PAM inactive and IDE cell inh -1.
CCN(CC)C(=O)OCCc1cc2ccccc2c(=O)o1 was read as IDE act 0, ANO1 activ inactive and IDE cell inh 1.
`COc1ccc(OC)c(/C=N\NC(=O)c2ccc(=O)n(C)c2)c1` gave TMEM16A inh inactive, IDE act 3, CHT inh inactive, ANO1 activ inactive, CHT PAM inactive and IDE cell inh 7.
COc1ccc(OC)c2sc(N(CCN(C)C)C(=O)/C=C/c3cccs3)nc12 was read as TMEM16A inh inactive, IDE act -1, CHT inh inactive, ANO1 activ -32*, CHT PAM inactive and IDE cell inh -9.
COc1ccc(CN2C(=O)c3ccccc3C2OC)cc1 (configuration not stated) was read as TMEM16A inh inactive, IDE act 4, CHT inh inactive, ANO1 activ inactive, CHT PAM inactive and IDE cell inh 0.
Screening O=c1c(/C=N/Nc2ccccc2)c(Sc2nnnn2-c2ccccc2)nc2ccccn12 returned IDE act -8 and ANO1 activ inactive.
For COc1cccc2c1Oc1cc([N+](=O)[O-])cc(N(C)C(C)=O)c1C=C2 the results were TMEM16A inh inactive, IDE act 3, CHT inh inactive, ANO1 activ inactive, CHT PAM inactive and IDE cell inh -4.
For COc1cc(CNC[C@H]2O[C@@H](n3cnc(C(N)=O)n3)[C@H](O)[C@@H]2O)ccc1OCc1cccc(Cl)c1 the results were IDE act -2.
For COc1cc(CNc2ncnc3c2[nH]c2ccc(C)cc23)cc(OC)c1 the results were TMEM16A inh inactive, IDE act -41, CHT inh inactive, ANO1 activ inactive, CHT PAM inactive and IDE cell inh 55*.
COc1ccc(C[C@H]2CN3C(=NC[C@@H]3C(C)C)N2CCNC(=O)CCC2CCCCC2)cc1 was read as TMEM16A inh inactive, IDE act -3, CHT inh inactive, ANO1 activ inactive, CHT PAM inactive and IDE cell inh 7.
